Publication PMC7862700, “An all-to-all approach to the identification of sequence-specific readers for epigenetic DNA modifications on cytosine”

Columns and labels:
Assay in all cases: DAPPL (digital affinity profiling via proximity ligation, sequencing); 10 mM Tris-HCl pH 7.5, 50 mM NaCl, 1 mM DTT, 4% glycerol, room temperature, 30 min; GST-TFs on glutathione beads, 16-mer random dsDNA library, 0.1% formaldehyde crosslink after washing; high values mean tight binding
[1] = biological target: T1, FEV (Homo sapiens, UniProt Q99581 1-238); details: protein: recombinant; tags: N-terminal GST; dsDNA, one strand shown
T1 sequence: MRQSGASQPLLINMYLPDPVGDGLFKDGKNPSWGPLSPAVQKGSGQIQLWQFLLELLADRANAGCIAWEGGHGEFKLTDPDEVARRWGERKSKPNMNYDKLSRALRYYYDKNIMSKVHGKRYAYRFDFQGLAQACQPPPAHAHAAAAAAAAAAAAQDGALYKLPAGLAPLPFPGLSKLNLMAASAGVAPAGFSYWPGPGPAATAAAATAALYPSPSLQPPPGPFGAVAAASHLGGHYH
Summary of the method: (§1)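 Sequencing on an Illumina NextSeq500 followed washing, crosslinking with 0.1% formaldehyde, proximity ligation (BsaI/T4 ligase, 1 h, 37 °C) and PCR amplification of pools that had been incubated for 30 min at room temperature with 200 nmole of a random double-stranded 16-mer DNA library in Tris/NaCl/DTT/glycerol buffer. Each pool held DNA-barcoded human transcription factors, expressed in yeast as GST fusions and captured on glutathione beads, plus a tag-only sample. Binding signal is a hexamer's read frequency for a factor divided by its frequency in the tag-only sample.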

[2] = biological target: ETV5 (Homo sapiens, UniProt P41161 1-510); details: protein: recombinant; tags: N-terminal GST; dsDNA, one strand shown
Summary of the method: as §1

[3] = biological target: HSF1 (Homo sapiens, UniProt Q00613 1-529); details: protein: recombinant; tags: N-terminal GST; chain copies: 3; dsDNA, one strand shown
Summary of the method: as §1

[4] = biological target: T2, SPIC (Homo sapiens, UniProt Q8N5J4 1-248); details: protein: recombinant; tags: N-terminal GST; dsDNA, one strand shown
T2 sequence: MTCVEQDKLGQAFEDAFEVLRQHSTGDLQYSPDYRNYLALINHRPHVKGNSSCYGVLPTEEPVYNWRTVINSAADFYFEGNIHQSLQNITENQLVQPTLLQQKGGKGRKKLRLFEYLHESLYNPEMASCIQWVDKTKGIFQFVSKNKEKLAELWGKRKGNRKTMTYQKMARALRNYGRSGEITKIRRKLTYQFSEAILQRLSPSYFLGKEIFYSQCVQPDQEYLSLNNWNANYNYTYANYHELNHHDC
Summary of the method: as §1

[5] = biological target: ELF4 (Homo sapiens, UniProt Q99607 1-663); details: protein: recombinant; tags: N-terminal GST; dsDNA, one strand shown
Summary of the method: as §1

[6] = biological target: T3, ELK4 (Homo sapiens, UniProt P28324-2 1-405); details: protein: recombinant; tags: N-terminal GST; dsDNA, one strand shown
T3 sequence: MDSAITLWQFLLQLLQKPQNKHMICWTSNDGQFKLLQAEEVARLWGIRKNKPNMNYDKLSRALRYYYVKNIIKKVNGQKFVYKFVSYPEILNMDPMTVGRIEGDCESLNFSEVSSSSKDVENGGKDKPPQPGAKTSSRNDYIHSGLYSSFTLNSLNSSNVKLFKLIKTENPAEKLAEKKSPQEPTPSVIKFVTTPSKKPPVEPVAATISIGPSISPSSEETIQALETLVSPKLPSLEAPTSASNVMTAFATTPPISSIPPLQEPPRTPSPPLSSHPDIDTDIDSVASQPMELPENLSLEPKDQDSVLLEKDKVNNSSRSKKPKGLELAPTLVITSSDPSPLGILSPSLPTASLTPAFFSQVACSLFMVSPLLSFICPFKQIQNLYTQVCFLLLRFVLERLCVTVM
Summary of the method: as §1

[7] = biological target: T4, ETV2 (Homo sapiens, UniProt O00321 1-342); details: protein: recombinant; tags: N-terminal GST; dsDNA, one strand shown
T4 sequence: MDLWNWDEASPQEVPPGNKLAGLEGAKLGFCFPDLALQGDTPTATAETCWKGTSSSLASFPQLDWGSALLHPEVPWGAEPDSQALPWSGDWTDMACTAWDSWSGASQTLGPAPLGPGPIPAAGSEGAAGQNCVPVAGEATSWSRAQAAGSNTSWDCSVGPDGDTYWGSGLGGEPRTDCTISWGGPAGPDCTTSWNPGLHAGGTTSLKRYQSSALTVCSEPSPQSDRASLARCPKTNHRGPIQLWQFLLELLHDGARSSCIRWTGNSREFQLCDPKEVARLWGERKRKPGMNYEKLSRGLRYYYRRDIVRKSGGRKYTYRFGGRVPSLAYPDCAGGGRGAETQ
Summary of the method: as §1

[8] = biological target: T5, ELF3 (Homo sapiens, UniProt P78545 1-371); details: protein: recombinant; tags: N-terminal GST; dsDNA, one strand shown
T5 sequence: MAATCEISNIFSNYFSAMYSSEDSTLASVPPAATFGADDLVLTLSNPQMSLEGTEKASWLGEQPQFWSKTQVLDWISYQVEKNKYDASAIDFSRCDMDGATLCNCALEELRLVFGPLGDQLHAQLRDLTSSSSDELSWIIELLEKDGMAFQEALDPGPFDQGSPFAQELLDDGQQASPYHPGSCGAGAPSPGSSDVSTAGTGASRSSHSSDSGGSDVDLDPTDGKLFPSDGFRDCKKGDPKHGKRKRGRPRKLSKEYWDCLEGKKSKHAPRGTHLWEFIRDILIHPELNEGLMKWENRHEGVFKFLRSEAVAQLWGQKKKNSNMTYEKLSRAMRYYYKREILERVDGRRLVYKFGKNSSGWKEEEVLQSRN
Summary of the method: as §1

[9] = biological target: CRX (Homo sapiens, UniProt O43186 1-299); details: protein: recombinant; tags: N-terminal GST; dsDNA, one strand shown
Summary of the method: as §1

[10] = biological target: ETV1 (Homo sapiens, UniProt P50549 1-477); details: protein: recombinant; tags: N-terminal GST; dsDNA, one strand shown
Summary of the method: as §1

ELF4, sequence (Q99607 whole entry): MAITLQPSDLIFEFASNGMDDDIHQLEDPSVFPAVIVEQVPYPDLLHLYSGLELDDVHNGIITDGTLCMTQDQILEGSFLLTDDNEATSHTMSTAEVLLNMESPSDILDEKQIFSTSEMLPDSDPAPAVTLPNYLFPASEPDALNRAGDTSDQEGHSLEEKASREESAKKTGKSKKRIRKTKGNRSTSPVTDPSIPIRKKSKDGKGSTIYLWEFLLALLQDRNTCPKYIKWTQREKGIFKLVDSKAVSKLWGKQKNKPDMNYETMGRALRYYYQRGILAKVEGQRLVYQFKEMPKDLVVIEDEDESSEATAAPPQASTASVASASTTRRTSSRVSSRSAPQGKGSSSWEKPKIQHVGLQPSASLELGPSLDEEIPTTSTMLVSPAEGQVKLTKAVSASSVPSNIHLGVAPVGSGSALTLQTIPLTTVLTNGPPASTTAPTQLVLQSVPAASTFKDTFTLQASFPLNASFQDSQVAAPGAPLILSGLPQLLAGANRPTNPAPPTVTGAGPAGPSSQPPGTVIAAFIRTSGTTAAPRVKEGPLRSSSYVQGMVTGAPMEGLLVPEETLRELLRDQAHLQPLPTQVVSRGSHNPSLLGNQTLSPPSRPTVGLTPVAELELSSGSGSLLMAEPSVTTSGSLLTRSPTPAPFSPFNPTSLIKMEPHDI
ETV5, sequence (P41161 whole entry): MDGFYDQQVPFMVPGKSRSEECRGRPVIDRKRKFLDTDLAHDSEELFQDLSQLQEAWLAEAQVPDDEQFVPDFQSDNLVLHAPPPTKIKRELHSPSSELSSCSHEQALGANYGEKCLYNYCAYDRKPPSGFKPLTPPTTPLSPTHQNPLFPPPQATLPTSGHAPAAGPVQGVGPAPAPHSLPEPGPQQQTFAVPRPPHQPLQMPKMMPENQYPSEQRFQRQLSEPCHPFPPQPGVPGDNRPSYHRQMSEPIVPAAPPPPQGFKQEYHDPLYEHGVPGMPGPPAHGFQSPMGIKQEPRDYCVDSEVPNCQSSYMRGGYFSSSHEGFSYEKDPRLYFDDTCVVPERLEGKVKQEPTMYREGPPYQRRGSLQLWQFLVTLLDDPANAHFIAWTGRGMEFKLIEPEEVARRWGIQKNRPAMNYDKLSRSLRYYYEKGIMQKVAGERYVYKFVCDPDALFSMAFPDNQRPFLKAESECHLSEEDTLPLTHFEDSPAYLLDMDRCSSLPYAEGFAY
HSF1, sequence (Q00613 whole entry): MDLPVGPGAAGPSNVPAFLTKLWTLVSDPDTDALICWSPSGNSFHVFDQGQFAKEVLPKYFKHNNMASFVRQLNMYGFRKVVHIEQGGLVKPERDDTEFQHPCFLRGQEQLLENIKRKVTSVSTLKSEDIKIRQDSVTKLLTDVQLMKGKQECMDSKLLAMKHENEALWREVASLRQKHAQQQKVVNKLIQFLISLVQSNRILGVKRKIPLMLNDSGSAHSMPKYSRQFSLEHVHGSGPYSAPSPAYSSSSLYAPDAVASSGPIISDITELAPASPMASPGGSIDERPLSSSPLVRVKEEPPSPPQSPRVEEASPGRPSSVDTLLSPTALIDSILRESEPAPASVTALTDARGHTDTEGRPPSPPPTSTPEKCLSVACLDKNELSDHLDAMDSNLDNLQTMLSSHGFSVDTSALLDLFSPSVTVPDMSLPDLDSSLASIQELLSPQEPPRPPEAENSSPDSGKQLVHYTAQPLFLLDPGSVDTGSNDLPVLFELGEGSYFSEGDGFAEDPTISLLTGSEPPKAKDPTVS
CRX, sequence (O43186 whole entry): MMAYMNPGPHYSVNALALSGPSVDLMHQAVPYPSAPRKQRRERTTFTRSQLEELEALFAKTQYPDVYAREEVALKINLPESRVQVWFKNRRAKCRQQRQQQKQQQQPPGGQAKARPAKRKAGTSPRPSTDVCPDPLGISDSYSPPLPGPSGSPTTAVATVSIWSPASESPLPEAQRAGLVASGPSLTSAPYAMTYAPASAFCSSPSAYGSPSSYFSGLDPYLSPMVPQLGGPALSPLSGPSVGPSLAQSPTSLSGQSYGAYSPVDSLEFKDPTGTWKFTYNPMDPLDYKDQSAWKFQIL
ETV1, sequence (P50549 whole entry): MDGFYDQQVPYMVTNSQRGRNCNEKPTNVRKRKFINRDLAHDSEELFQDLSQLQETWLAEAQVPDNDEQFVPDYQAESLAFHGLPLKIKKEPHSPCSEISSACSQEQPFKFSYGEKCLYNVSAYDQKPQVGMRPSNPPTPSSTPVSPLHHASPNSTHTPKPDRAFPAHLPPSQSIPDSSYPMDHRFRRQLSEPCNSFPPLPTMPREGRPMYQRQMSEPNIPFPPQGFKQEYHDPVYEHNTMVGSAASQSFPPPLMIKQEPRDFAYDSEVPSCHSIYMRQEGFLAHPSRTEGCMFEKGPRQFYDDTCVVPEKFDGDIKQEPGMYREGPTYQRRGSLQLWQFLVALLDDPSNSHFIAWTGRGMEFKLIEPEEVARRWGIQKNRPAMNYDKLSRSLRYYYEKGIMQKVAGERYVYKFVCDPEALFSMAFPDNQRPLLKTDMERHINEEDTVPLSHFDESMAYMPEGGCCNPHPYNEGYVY

| Sequence | binding signal [1] | binding signal [2] | binding signal [3] | binding signal [4] | binding signal [5] | binding signal [6] | binding signal [7] | binding signal [8] | binding signal [9] | binding signal [10] |
| --- | --- | --- | --- | --- | --- | --- | --- | --- | --- | --- |
| TATACG | 1.18 fold enrichment (6-mer frequency, TF over GST control) | 1.25 fold enrichment (6-mer frequency, TF over GST control) | 1.27 fold enrichment (6-mer frequency, TF over GST control) | 1.1 fold enrichment (6-mer frequency, TF over GST control) | 1.31 fold enrichment (6-mer frequency, TF over GST control) | 1.14 fold enrichment (6-mer frequency, TF over GST control) | 1.15 fold enrichment (6-mer frequency, TF over GST control) | 1.26 fold enrichment (6-mer frequency, TF over GST control) | 1.39 fold enrichment (6-mer frequency, TF over GST control) | 1.32 fold enrichment (6-mer frequency, TF over GST control) |
| TCCAAT | 1.21 fold enrichment (6-mer frequency, TF over GST control) | 1.17 fold enrichment (6-mer frequency, TF over GST control) | 1.23 fold enrichment (6-mer frequency, TF over GST control) | 1.17 fold enrichment (6-mer frequency, TF over GST control) | 1.21 fold enrichment (6-mer frequency, TF over GST control) | 1.12 fold enrichment (6-mer frequency, TF over GST control) | 1.24 fold enrichment (6-mer frequency, TF over GST control) | 1.11 fold enrichment (6-mer frequency, TF over GST control) | 1.27 fold enrichment (6-mer frequency, TF over GST control) | 1.17 fold enrichment (6-mer frequency, TF over GST control) |
| CTAATT | 1.35 fold enrichment (6-mer frequency, TF over GST control) | 1.28 fold enrichment (6-mer frequency, TF over GST control) | 1.47 fold enrichment (6-mer frequency, TF over GST control) | 1.46 fold enrichment (6-mer frequency, TF over GST control) | 1.38 fold enrichment (6-mer frequency, TF over GST control) | 1.27 fold enrichment (6-mer frequency, TF over GST control) | 1.57 fold enrichment (6-mer frequency, TF over GST control) | 1.48 fold enrichment (6-mer frequency, TF over GST control) | 2.09 fold enrichment (6-mer frequency, TF over GST control) | 1.26 fold enrichment (6-mer frequency, TF over GST control) |
| ACTTCT | 1.4 fold enrichment (6-mer frequency, TF over GST control) | 1.45 fold enrichment (6-mer frequency, TF over GST control) | 2.1 fold enrichment (6-mer frequency, TF over GST control) | 1.47 fold enrichment (6-mer frequency, TF over GST control) | 1.49 fold enrichment (6-mer frequency, TF over GST control) | 1.83 fold enrichment (6-mer frequency, TF over GST control) | 1.37 fold enrichment (6-mer frequency, TF over GST control) | 1.45 fold enrichment (6-mer frequency, TF over GST control) | 1.55 fold enrichment (6-mer frequency, TF over GST control) | 1.47 fold enrichment (6-mer frequency, TF over GST control) |
| CATCTC | 1.2 fold enrichment (6-mer frequency, TF over GST control) | 1.29 fold enrichment (6-mer frequency, TF over GST control) | 1.26 fold enrichment (6-mer frequency, TF over GST control) | 1.46 fold enrichment (6-mer frequency, TF over GST control) | 1.26 fold enrichment (6-mer frequency, TF over GST control) | 1.42 fold enrichment (6-mer frequency, TF over GST control) | 1.4 fold enrichment (6-mer frequency, TF over GST control) | 1.23 fold enrichment (6-mer frequency, TF over GST control) | 1.16 fold enrichment (6-mer frequency, TF over GST control) | 1.26 fold enrichment (6-mer frequency, TF over GST control) |
| GCTTCA | 1.27 fold enrichment (6-mer frequency, TF over GST control) | 1.24 fold enrichment (6-mer frequency, TF over GST control) | 1.23 fold enrichment (6-mer frequency, TF over GST control) | 1.3 fold enrichment (6-mer frequency, TF over GST control) | 1.29 fold enrichment (6-mer frequency, TF over GST control) | 1.36 fold enrichment (6-mer frequency, TF over GST control) | 1.29 fold enrichment (6-mer frequency, TF over GST control) | 1.31 fold enrichment (6-mer frequency, TF over GST control) | 1.1 fold enrichment (6-mer frequency, TF over GST control) | 1.23 fold enrichment (6-mer frequency, TF over GST control) |
| CCCTAT | 1.39 fold enrichment (6-mer frequency, TF over GST control) | 1.29 fold enrichment (6-mer frequency, TF over GST control) | 1.13 fold enrichment (6-mer frequency, TF over GST control) | 1.2 fold enrichment (6-mer frequency, TF over GST control) | 1.37 fold enrichment (6-mer frequency, TF over GST control) | 1.29 fold enrichment (6-mer frequency, TF over GST control) | 1.33 fold enrichment (6-mer frequency, TF over GST control) | 1.29 fold enrichment (6-mer frequency, TF over GST control) | 1.17 fold enrichment (6-mer frequency, TF over GST control) | 1.37 fold enrichment (6-mer frequency, TF over GST control) |
